Assay results reported in PubChem BioAssay (EPA / NIEHS).
Results filed as inconclusive are left out. The source made the active and inactive calls. The calls were made as follows, unless noted: active = hit-call score of the fitted dose curve at least 0.9, where 1 is the maximum; inactive = score below 0.9.

Columns and labels:
[1] = target: Paired box protein Pax-6 (Homo sapiens) (UniProt P26367); experiment: ATG_Pax6_CIS: Attagene CIS-FACTORIAL HepG2 Assay for human Paired Box 6 (PAX6) (AID 2282956); settings: HepG2 CIS-FACTORIAL PAX6 reporter transcription, RNA readout; actives raise or lower the signal
Sequence of Paired box protein Pax-6 (Homo sapiens) (P26367 whole entry, looked up): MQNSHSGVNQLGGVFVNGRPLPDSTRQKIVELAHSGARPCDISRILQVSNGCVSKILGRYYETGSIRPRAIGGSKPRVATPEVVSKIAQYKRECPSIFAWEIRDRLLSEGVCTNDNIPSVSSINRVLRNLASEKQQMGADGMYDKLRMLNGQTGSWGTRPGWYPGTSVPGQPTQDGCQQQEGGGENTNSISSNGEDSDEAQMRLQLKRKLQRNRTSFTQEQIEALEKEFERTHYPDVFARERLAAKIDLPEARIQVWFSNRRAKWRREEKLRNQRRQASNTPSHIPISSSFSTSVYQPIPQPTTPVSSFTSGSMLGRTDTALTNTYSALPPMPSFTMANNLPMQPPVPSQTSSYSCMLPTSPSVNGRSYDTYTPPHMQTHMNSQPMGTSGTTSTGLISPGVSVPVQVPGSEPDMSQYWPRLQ
Method in brief: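 HepG2 cells transiently transfected with multiplexed cis-promoter reporter units (endogenous TF activity) were dosed for 24 h. Reporter mRNA was quantified by RT-PCR, 6-FAM labeling, HpaI digestion and capillary electrophoresis; bidirectional fitting versus DMSO baseline.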

[2] = ATG_PXRE_CIS: Attagene CIS-FACTORIAL HepG2 Assay for human Pregnane X Receptor Element (PXRE) (AID 2282957); settings: HepG2 Attagene CIS-FACTORIAL PXRE reporter, mRNA; actives raise or lower the signal
Method in brief: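 Multiplexed cis-reporter assay in transiently transfected human HepG2 cells; 24 h chemical exposure. Reporter transcripts quantified by RT-PCR with fluorescent labeling and capillary electrophoresis.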

[3] = ATG_PPRE_CIS: Attagene CIS-FACTORIAL HepG2 Assay for human Peroxisome Proliferator-activated Response Element (PPRE) (AID 2282958); settings: HepG2 PPRE cis-element reporter, Attagene transcription factor profiling; actives raise or lower the signal
Method in brief: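 DMSO served as negative control and baseline for bidirectional curve fitting. Signal came from PPRE-regulated reporter mRNA in HepG2 cells, measured 24 h post-dosing by RT-PCR, 6-FAM primer extension and capillary electrophoresis.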

[4] = ATG_RORE_CIS: Attagene CIS-FACTORIAL HepG2 Assay for human RAR-related Orphan Receptor Element (RORE) (AID 2282959); settings: HepG2 Attagene cis-factorial RORE reporter, mRNA; actives raise or lower the signal
Method in brief: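 Transfect HepG2 with MRTUs; treat 24 h; extract RNA; RT with oligo(dT); PCR with reporter-specific primers; 6-FAM primer extension; HpaI digest 2 h at 37 C; capillary electrophoresis. Fit vs DMSO, bidirectional.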

[5] = ATG_Sox_CIS: Attagene CIS-FACTORIAL HepG2 Assay for human SRY-box transcription factor (SOX) (AID 2282960); settings: HepG2 Attagene cis-factorial SOX reporter, mRNA; actives raise or lower the signal
Method in brief: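 Fluorescence-labelled cDNA fragments from reporter transcripts, sized by CE, give the signal. Cells: HepG2, transiently transfected with cis-regulated reporter units. Exposure 24 h; DMSO negative control; bidirectional curve fitting.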

[6] = target: Transcription factor Sp1 (Homo sapiens) (UniProt P08047); experiment: ATG_Sp1_CIS: Attagene CIS-FACTORIAL HepG2 Assay for human Specificity Protein 1 (Sp1) (AID 2282961); settings: HepG2 Sp1 cis-reporter transcription, actives raise or lower the signal
Sequence of Transcription factor Sp1 (Homo sapiens) (P08047 whole entry, looked up): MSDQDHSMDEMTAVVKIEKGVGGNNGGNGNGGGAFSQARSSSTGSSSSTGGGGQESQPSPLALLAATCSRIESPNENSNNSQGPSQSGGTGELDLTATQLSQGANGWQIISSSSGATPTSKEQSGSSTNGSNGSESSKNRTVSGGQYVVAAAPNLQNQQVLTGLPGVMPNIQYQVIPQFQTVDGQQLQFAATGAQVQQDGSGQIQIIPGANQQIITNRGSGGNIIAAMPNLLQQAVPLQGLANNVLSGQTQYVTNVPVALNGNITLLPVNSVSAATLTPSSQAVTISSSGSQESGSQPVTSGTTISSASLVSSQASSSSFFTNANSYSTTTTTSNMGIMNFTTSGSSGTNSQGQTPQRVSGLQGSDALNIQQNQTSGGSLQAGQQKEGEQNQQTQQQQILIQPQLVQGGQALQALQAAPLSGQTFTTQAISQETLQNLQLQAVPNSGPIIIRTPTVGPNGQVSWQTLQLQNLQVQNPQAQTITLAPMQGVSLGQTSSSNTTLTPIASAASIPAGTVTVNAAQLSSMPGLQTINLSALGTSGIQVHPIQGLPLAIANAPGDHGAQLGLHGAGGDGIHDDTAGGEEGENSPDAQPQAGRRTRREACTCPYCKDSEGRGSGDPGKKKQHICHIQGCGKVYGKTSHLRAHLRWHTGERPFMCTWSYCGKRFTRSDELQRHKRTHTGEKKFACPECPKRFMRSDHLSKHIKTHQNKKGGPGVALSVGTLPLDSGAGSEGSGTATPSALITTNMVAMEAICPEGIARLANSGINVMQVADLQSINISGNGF
Method in brief: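 Chemicals are dosed onto HepG2 cells transfected with multiple cis-promoter reporter constructs, and after 24 h reporter RNA is reverse-transcribed, PCR-amplified and resolved by capillary electrophoresis for fluorescence quantitation; activity is scored up or down against DMSO.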

[7] = ATG_SREBP_CIS: Attagene CIS-FACTORIAL HepG2 Assay for human Sterol Regulatory Element Binding (SREBP) (AID 2282962); settings: HepG2 Attagene cis-factorial SREBP reporter, mRNA; actives raise or lower the signal
Method in brief: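 HepG2 cells transiently transfected with multiplexed cis-element reporter units report endogenous transcription factor activity. After 24 h of chemical exposure, reporter mRNA was quantified by RT-PCR, 6-FAM labelling, HpaI digestion and capillary electrophoresis; bidirectional fits used DMSO as baseline.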

[8] = target: Signal transducer and activator of transcription 3 (Homo sapiens) (UniProt P40763); experiment: ATG_STAT3_CIS: Attagene CIS-FACTORIAL HepG2 Assay for human Signal Transducer and Activator of Transcription 3 (STAT3) (AID 2282963); settings: HepG2, Attagene cis-factorial STAT3 reporter transcription; actives raise or lower the signal
Sequence of Signal transducer and activator of transcription 3 (Homo sapiens) (P40763 whole entry, looked up): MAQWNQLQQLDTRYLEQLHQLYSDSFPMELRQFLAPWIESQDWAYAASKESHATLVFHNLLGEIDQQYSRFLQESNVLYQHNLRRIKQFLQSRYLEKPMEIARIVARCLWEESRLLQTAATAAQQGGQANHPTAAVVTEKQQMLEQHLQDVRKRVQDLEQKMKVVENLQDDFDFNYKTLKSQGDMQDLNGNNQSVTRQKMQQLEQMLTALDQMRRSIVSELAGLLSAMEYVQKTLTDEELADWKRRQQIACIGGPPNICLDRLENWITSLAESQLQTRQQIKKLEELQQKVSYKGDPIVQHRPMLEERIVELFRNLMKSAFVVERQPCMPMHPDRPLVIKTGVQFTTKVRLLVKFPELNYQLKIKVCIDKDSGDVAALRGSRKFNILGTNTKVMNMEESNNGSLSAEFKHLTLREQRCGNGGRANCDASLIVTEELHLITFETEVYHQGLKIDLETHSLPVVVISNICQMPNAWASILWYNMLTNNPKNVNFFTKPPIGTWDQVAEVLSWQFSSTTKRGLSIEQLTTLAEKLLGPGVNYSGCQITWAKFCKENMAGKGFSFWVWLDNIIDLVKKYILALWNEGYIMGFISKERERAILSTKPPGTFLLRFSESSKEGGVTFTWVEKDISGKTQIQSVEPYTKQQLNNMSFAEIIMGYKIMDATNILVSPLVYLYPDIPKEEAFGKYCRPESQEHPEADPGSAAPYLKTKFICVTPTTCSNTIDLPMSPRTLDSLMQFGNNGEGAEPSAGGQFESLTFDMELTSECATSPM
Method in brief: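 HepG2 cells transiently transfected with cis-element-driven multiple reporter transcription units; after 24 h chemical exposure, reporter mRNA measured by RT-PCR, 6-FAM primer-extension labelling, HpaI digestion and capillary electrophoresis. Bidirectional fitting versus DMSO baseline.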

[9] = ATG_TA_CIS: Attagene CIS-FACTORIAL HepG2 Assay for human TA Basal Promoter (AID 2282964); settings: HepG2 Attagene CIS-factorial TA basal promoter reporter; actives raise or lower the signal
Method in brief: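 Cis-factorial format in HepG2: reporters report endogenous factors, not chimeric Gal4 fusions. After 24 h treatment, reporter transcripts were measured by RT-PCR-capillary electrophoresis fluorescence, analysed bidirectionally versus DMSO.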

[10] = ATG_TCF_b_cat_CIS: Attagene CIS-FACTORIAL HepG2 Assay for human T-Cell-Factor with beta-catenin (TCF/b-cat) (AID 2282965); settings: HepG2 TCF/beta-catenin cis-reporter transcription, actives raise or lower the signal
Method in brief: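 HepG2 cells transiently transfected with multiple cis-promoter-regulated reporter transcription units, so endogenous transcription factor activity is measured. Reporter mRNA read 24 hours after dosing by RT-PCR, fluorescent labelling and capillary electrophoresis; bidirectional fitting against DMSO.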

[11] = ATG_TAL_CIS: Attagene CIS-FACTORIAL HepG2 Assay for human TAL Basal Promoter (AID 2282966); settings: HepG2 Attagene cis-factorial TAL promoter reporter; actives raise or lower the signal;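 also: background control endpoint measuring basal TAL promoter reporter mRNA not a specific factor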
Method in brief: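 Steps: transfect HepG2 with multiple reporter transcription units; dose 24 h; isolate RNA, reverse-transcribe, PCR-amplify, label with 6-FAM, digest with HpaI; resolve by capillary electrophoresis. Bidirectional fitting against DMSO baseline.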

[12] = ATG_TGFb_CIS: Attagene CIS-FACTORIAL HepG2 Assay for human Transforming Growth Factor (TGF) (AID 2282967); settings: HepG2 Attagene CIS TGFb reporter, mRNA transcription; actives raise or lower the signal
Method in brief: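 Multiplexed cis-reporter HepG2 system, 24 h treatment; mRNA induction read by fluorescence after RT-PCR and CE; DMSO negative control, bidirectional curve fitting.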

[13] = ATG_VDRE_CIS: Attagene CIS-FACTORIAL HepG2 Assay for human Vitamin D Receptor Element (VDRE) (AID 2282968); settings: HepG2 VDRE cis-reporter transcription, actives raise or lower the signal
Method in brief: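 HepG2 cells transiently transfected with cis-element reporter units, dosed 24 h; reporter mRNA measured by RT-PCR, 6-FAM labeling, HpaI digestion and capillary electrophoresis. Activity fitted bidirectionally against DMSO baseline.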

[14] = target: X-box-binding protein 1 (Homo sapiens) (UniProt P17861); experiment: ATG_Xbp1_CIS: Attagene CIS-FACTORIAL HepG2 Assay for human X-box Binding Protein 1 (XBP1) (AID 2282972); settings: HepG2 XBP1 cis-element reporter, Attagene multiplex; actives raise or lower the signal
Sequence of X-box-binding protein 1 (Homo sapiens) (P17861 whole entry, looked up): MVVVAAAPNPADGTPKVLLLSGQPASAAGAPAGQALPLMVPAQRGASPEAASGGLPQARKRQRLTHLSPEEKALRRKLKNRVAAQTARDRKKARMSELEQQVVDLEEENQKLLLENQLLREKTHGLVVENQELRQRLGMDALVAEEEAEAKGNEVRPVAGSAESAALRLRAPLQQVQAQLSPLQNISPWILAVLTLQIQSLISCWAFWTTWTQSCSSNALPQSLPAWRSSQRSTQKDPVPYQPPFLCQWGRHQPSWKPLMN
Method in brief: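 HepG2 cells transiently transfected with cis-regulated multiple reporter transcription units; endogenous transcription factor activity measured 24 hours after chemical dosing. Reporter mRNA quantified by RT-PCR, 6-FAM primer extension, HpaI digestion and capillary electrophoresis; bidirectional fitting versus DMSO.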

[15] = ATG_M_19_TRANS: Attagene TRANS-FACTORIAL HepG2 Assay for M19 Transcription Factor (Internal Marker) (AID 2282974; active = hit-call score of the fitted dose curve at least 0.9, where 1 is the maximum); settings: HepG2 Attagene TRANS-FACTORIAL M19 internal marker reporter
Method in brief: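 Multiplexed TRANS format: HepG2 liver cells bearing transient GAL4-UAS reporter units, chemical treatment 24 h, reporter transcripts quantified by RT-PCR plus capillary electrophoresis. DMSO defines baseline.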

[16] = ATG_GAL4_TRANS: Attagene TRANS-FACTORIAL HepG2 Assay for GAL4 (Internal Marker) (AID 2282976; active = hit-call score of the fitted dose curve at least 0.9, where 1 is the maximum); settings: HepG2 Attagene TRANS GAL4 internal marker reporter
Method in brief: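 Liver HepG2 line bearing multiplexed GAL4-UAS reporter constructs; 24 h chemical treatment. Transcripts were quantified as fluorescent fragments on capillary electrophoresis after RT-PCR and HpaI cut, with activity fitted upward from DMSO.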

[17] = target: Estrogen-related receptor gamma (Homo sapiens) (UniProt P62508); experiment: ATG_ERRg_TRANS: Attagene TRANS-FACTORIAL HepG2 Assay for human Estrogen-Related Receptor gamma (ERRg) (AID 2282977; active = hit-call score of the fitted dose curve at least 0.9, where 1 is the maximum;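 also: hits increase reporter signal over DMSO so potencies reflect activators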); settings: HepG2 Attagene TRANS reporter, ERRg transactivation
Sequence of Estrogen-related receptor gamma (Homo sapiens) (P62508 whole entry, looked up, the tested form may be a part): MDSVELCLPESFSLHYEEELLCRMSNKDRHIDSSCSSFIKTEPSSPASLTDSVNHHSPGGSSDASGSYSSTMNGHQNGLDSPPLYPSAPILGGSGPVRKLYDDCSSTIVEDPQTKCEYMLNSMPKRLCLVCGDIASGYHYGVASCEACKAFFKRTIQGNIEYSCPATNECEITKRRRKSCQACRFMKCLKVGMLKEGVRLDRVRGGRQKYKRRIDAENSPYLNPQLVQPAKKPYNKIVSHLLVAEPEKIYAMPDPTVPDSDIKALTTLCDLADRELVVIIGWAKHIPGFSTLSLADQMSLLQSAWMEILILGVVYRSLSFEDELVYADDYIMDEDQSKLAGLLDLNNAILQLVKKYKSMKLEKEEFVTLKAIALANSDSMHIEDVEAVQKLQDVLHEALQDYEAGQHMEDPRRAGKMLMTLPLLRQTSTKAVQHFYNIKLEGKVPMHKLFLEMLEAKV
Method in brief: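 HepG2 cells transiently transfected with multiplexed GAL4-UAS reporter units and chimeric NR-Gal4 constructs were exposed to test chemicals for 24 h. Reporter mRNA was measured by RT-PCR, 6-FAM primer extension, HpaI digestion and capillary electrophoresis; gain-of-signal versus DMSO.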

[18] = target: Nuclear receptor subfamily 1 group I member 3 (Homo sapiens) (UniProt Q14994); experiment: ATG_CAR_TRANS: Attagene TRANS-FACTORIAL HepG2 Assay for human Constitutive Androstane Receptor (CAR) (AID 2282969; active = hit-call score of the fitted dose curve at least 0.9, where 1 is the maximum;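 also: activators raise reporter mRNA above DMSO so AC50 marks induction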); settings: HepG2 Attagene TRANS-FACTORIAL CAR reporter
Sequence of Nuclear receptor subfamily 1 group I member 3 (Homo sapiens) (Q14994 whole entry, looked up, the tested form may be a part): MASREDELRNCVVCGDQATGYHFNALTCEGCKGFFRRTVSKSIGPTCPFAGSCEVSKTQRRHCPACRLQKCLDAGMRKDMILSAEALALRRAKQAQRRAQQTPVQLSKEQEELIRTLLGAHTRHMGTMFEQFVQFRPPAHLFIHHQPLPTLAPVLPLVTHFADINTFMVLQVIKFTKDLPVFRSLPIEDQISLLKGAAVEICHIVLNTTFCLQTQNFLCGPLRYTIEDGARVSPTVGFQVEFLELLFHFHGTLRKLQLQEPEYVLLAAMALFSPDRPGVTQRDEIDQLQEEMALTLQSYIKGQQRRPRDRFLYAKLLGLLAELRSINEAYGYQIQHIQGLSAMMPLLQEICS
Method in brief: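 HepG2 cells transiently transfected with multiplexed GAL4-UAS reporter units expressing chimeric NR-Gal4 proteins; compound exposure 24 h. Reporter mRNA measured by RT-PCR, 6-FAM labelling, HpaI digestion and capillary electrophoresis; gain-of-signal fitted against DMSO baseline.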

[19] = target: Estrogen receptor (Homo sapiens) (UniProt P03372); experiment: ATG_ERa_TRANS: Attagene TRANS-FACTORIAL HepG2 Assay for human Estrogen Receptor alpha (ERa) (AID 2282970; active = hit-call score of the fitted dose curve at least 0.9, where 1 is the maximum); settings: HepG2 Attagene TRANS ERa GAL4 reporter, mRNA
Sequence of Estrogen receptor (Homo sapiens) (P03372 whole entry, looked up, the tested form may be a part): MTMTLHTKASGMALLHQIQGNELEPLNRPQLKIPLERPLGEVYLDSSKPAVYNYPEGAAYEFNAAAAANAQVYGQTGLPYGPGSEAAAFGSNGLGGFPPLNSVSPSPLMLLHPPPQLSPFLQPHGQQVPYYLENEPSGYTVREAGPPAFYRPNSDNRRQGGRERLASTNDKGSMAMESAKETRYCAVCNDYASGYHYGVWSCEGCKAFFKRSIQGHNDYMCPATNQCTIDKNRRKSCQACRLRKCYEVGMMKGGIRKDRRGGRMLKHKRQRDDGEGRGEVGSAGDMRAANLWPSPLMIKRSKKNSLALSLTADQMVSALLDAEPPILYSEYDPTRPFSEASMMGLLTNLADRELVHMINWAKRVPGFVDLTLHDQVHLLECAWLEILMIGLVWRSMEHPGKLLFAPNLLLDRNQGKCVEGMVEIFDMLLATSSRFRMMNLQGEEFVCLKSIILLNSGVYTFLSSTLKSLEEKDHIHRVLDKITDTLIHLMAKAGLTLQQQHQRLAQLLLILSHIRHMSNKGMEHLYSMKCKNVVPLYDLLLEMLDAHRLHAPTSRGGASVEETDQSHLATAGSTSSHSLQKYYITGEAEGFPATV
Method in brief: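 Multiplexed cell-based reporter format in HepG2: chimeric ERa-Gal4 protein drives GAL4-UAS reporter transcription. Fluorescent reporter mRNA quantified by capillary electrophoresis 24 hours after dosing; endpoint fitted as signal gain against DMSO.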

[20] = target: Steroid hormone receptor ERR1 (Homo sapiens) (UniProt P11474); experiment: ATG_ERRa_TRANS: Attagene TRANS-FACTORIAL HepG2 Assay for human Estrogen-Related Receptor alpha (ERRa) (AID 2282971; active = hit-call score of the fitted dose curve at least 0.9, where 1 is the maximum); settings: HepG2 Attagene TRANS reporter, ERRa transactivation
Sequence of Steroid hormone receptor ERR1 (Homo sapiens) (P11474 whole entry, looked up, the tested form may be a part): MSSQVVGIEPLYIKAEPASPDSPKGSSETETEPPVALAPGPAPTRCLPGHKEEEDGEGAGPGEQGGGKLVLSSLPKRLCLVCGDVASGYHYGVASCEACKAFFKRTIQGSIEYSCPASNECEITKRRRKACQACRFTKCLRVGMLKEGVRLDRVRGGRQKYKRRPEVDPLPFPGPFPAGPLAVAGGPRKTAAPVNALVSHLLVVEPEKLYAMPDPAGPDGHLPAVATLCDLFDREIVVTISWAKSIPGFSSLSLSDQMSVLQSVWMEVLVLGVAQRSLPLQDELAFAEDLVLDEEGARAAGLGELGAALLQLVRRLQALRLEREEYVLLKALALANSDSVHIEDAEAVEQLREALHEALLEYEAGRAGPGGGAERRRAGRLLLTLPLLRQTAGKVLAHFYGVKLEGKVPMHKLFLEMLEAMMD
Method in brief: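 Signal gain relative to DMSO for an ERRa-Gal4 chimeric receptor, read as reporter mRNA by RT-PCR/capillary electrophoresis. Human HepG2 liver cells, transient multiplex reporter transfection, 24 h chemical exposure.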

Measured: AC50

COc1cc(C=O)ccc1OC(=O)C(C)C
not listed: [18] | [19] | [20]
inactive: all other assays above

CSc1nc(NC2CC2)nc(NC(C)(C)C)n1
active: [2] 0.911 µM | [3] 100 µM | [10] 51.7 µM
not listed: [13] | [16] | [17] | [18] | [19] | [20]
inactive: all other assays above

CCCCCCCCCCCCCCCC(=O)OC[C@H](O)[C@H]1OC(=O)C(O)=C1O
active: [2] 38.2 µM | [5] 150 µM | [7] 100 µM | [10] 168 µM | [12] 3.14 µM | [13] 37.1 µM
inactive: [1] | [3] | [4] | [6] | [8] | [9] | [14] | [17]

CCCCCCCCCCCCSC
active: [2] 27.3 µM
not listed: [13] | [15] | [16] | [17] | [19] | [20]
inactive: all other assays above

CCCCCC(CO)CCC (stereo unspecified)
not listed: [16] | [17] | [18] | [19] | [20]
inactive: all other assays above

O=C1CCCCCCCCCCCCCCO1
active: [12] 158 µM
not listed: [16] | [17] | [18] | [19] | [20]
inactive: all other assays above

CCCOCC(C)O (stereo unspecified)
active: [2] 25.5 µM
not listed: [18] | [19] | [20]
inactive: all other assays above

COc1ccc(Nc2ccccc2)c(C)c1
active: [2] 26.9 µM | [3] 67.2 µM | [4] 51.5 µM | [19] 7.87 µM
not listed: [13] | [15] | [16] | [18] | [20]
inactive: all other assays above

Clc1ccc2c(c1)C(N1CCNCC1)=Nc1ccccc1O2
active: [1] 41.1 µM | [19] 50.1 µM | [14] 33.4 µM
not listed: [13] | [15] | [17] | [18] | [20]
inactive: all other assays above

O=C1C(c2[nH]c3ccc(S(=O)(=O)O)cc3c2O)=Nc2ccc(S(=O)(=O)O)cc21
not listed: [15] | [17] | [18] | [19]
inactive: all other assays above

O=C(O)CCCCC1CCSS1 (stereo unspecified)
not listed: [11] | [15] | [16] | [17] | [18] | [19] | [20]
inactive: all other assays above

O=C(Oc1ccccc1)c1ccc(O)cc1
active: [13] 159 µM
not listed: [17] | [18] | [19] | [20]
inactive: all other assays above

CN1Cc2c(N)cccc2C(c2ccccc2)C1 (stereo unspecified)
active: [2] 6.9 µM
not listed: [11] | [13] | [15] | [17] | [18] | [19] | [20]
inactive: all other assays above

CCC(C(=O)NC(N)=O)c1ccccc1 (stereo unspecified)
not listed: [13] | [15] | [16] | [17] | [18] | [19]
inactive: all other assays above

CCCCNC(=O)NS(=O)(=O)c1ccc(N)cc1
not listed: [15] | [16] | [17] | [18] | [19]
inactive: all other assays above

Nc1cc([N+](=O)[O-])ccc1Cl
not listed: [15] | [17] | [18] | [19] | [20]
inactive: all other assays above

O=C(O)c1cn(C2CC2)c2cc(N3CCNCC3)c(F)cc2c1=O
not listed: [13] | [16] | [17] | [18] | [19] | [20]
inactive: all other assays above

O=C(O)c1cn(-c2ccc(F)cc2)c2cc(N3CCNCC3)c(F)cc2c1=O
not listed: [13] | [15] | [17] | [18] | [19] | [20]
inactive: all other assays above
